Assay outcomes deposited in PubChem by several laboratories.
Shown are actives, neighbours in structure and some others; about 2.3% of the full set was active somewhere.
SENP8 block-1 = SENP8 protease inhibition | AID 2540 | inhibition, % at 10 µM | actives 1.2% (n = 330,000) | Q96LD8 | purified SENP8, Z-RLRGG-aminoluciferin cleavage, luminescence; in the data active = inhibition above about 50%
Target sequence (Q96LD8 whole entry, looked up): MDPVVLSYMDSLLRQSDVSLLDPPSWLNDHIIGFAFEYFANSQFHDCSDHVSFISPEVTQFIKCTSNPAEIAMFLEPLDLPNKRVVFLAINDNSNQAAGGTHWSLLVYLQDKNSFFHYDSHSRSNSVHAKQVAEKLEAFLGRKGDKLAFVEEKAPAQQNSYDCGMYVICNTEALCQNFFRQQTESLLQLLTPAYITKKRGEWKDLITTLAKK
LGR2 inh = inhibitors of bursicon-induced Drosophila LGR2 receptor cAMP signaling. HEK293 LGR2, CRE-luciferase, bursicon-stimulated, 4 h. AID 720647. inhibition, % at 9.99 µM. actives 0.35% (n = 380,000);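 active = drop in luminescence signal, shown as inhibition above about 50% in the replicate tests, limit read from the data, passing the limit was not always enough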;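 also: agonist challenge used bursicon conditioned medium at about half maximal strength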
HSP90 refold inh = inhibitors of HSP90 luciferase refolding in rabbit reticulocyte lysate; AID 1789; inhibition, % at 5.6 µM; actives 0.91% (n = 290,000); luciferase refolding luminescence, 3 h;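 active = inhibition above the screen-wide mean plus 3 SD, computed separately per campaign, cut at about 16% in these data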;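 also: 0% = DMSO wells and 100% = 60 µM geldanamycin wells; inhibitors lower the luminescence because luciferase stays unfolded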
SENP7 inh = blocks the human protease SENP7 | recombinant SENP7, Z-RLRGG-aminoluciferin luminescence, 40 min | inhibition, % at 5 µM | actives 1.5% (n = 330,000) | AID 434973;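 active = inhibition above about 50% at the single test dose, limit read from the data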;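 also: plate controls were DMSO with enzyme for no effect and no enzyme buffer wells for full effect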
Target sequence (Q9BQF6 706-1050 limits assumed): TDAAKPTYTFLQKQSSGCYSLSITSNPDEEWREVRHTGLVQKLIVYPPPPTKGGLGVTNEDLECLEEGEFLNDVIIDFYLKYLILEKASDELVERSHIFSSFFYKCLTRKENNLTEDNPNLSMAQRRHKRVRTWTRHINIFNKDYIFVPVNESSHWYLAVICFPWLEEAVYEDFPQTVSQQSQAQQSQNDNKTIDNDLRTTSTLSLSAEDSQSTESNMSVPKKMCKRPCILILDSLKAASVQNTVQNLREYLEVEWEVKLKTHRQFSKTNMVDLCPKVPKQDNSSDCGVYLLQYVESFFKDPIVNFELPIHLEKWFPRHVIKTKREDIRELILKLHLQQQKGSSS
SENP8 block-2 = blocks human SENP8 cleavage of Nedd8 substrate. Q96LD8. recombinant SENP8, Nedd8 substrate fluorescence. inhibition, % at 20 µM. actives 0.64% (n = 360,000); in the data active = inhibition mostly above about 40%, no sharp cut-off; inactive = mostly below about 27%
SENP6 block = SENP6 protease inhibition. Q9GZR1. Recombinant SENP6 catalytic domain, aminoluciferin luminescence. inhibition, % at 10 µM. actives 1.8% (n = 330,000);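 active = inhibition above about 50% at the single tested dose, limit read from the data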;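 also: plate controls were DMSO wells with enzyme for no effect and DMSO wells lacking enzyme for full effect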
SENP8 inh conf = SENP8 (human) inhibition, single concentration confirmation | inhibition, % at 25 µM | purified SENP8, Nedd8-AMC/pro-Nedd8 cleavage fluorescence, 30 min | shares compounds with SENP8 block-2 | actives 15% (n = 1,400); in the data active = inhibition mostly above about 39%, no sharp cut-off; inactive = mostly below about 34%
Active calls of the source: *; i = inactive; . = no result given.

SMILES | SENP8 block-1 | LGR2 inh | HSP90 refold inh | SENP7 inh | SENP8 block-2 | SENP6 block | SENP8 inh conf
COC(=O)Cc1c(C)nc2nc(-c3ccc(Cl)cc3)[nH]n2c1=O | -5 | -31 | 1 | 2 | -2 | 27 | .
COc1ccc(C(=O)COc2ccc(C)cc2NC(C)=O)cc1 | -2 | -50 | -2 | -7 | 41* | -2 | 8
Cc1ccc(C(=O)COc2ccccc2-c2ccccc2)cc1 | 5 | -3 | 0 | 6 | 45* | 7 | 13
Cc1ccccc1OCC(=O)O/N=C(\N)Cc1cccs1 | -8 | -28 | -2 | -9 | 3 | -17 | .
CCOc1ccc(S(=O)(=O)NCCC(=O)NCC(c2ccc(OC)cc2)N2CCOCC2)cc1 (stereo not drawn) | . | -14 | . | . | 51* | . | -8
COc1ccc(-c2cnc3c(c2)C(=O)N([C@@H](C)CO)C[C@@H](C)[C@@H](CN(C)C(=O)C2CC2)O3)cc1 | . | 13 | . | . | . | . | .
COC(=O)[C@H]1[C@H](CO)[C@H]2Cn3c(cccc3=O)[C@H]2N1C(=O)C1CCCCC1 | . | -13 | . | . | . | . | .
CN(N=Cc1ccccc1)C(=S)Nc1ccccc1 | . | -28 | . | . | 43* | . | 19
Cc1nc2ccccc2n1/N=C/c1ccc([N+](=O)[O-])o1 | 14 | -11 | 2 | 2 | 42* | 19 | 47*
C=C(C)Cn1c(NCCOC)nc2c1c(=O)[nH]c(=O)n2C | -6 | . | -3 | 0 | 40* | -3 | 9
C[C@H]1CCCCO[C@H](CN(C)C(=O)Nc2ccccc2)[C@@H](C)CN([C@@H](C)CO)C(=O)c2cc(NC(=O)c3ccccc3)ccc2O1 | . | -9 | . | . | . | . | .
Cc1cc(=O)oc(C)c1C(=O)Nc1cccc2ccccc12 | 0 | . | 4 | 2 | 43* | 12 | 17
CCCCc1nnc(NC(=O)CC(=O)Nc2ccccc2C(=O)O)s1 | 22 | . | -1 | 13 | -16 | 50 | .
COc1ccc(NC(=O)C2CC(=O)OC23CCOC(C)(C)C3)cc1 (stereo not drawn) | 6 | . | 7 | 0 | 42* | -11 | 10
COc1cc(SC#N)ccc1N=Cc1c(C)[nH]n(-c2ccc(Cl)cc2)c1=O | -14 | . | 9 | -2 | 61* | 8 | 12
CC1=NN(c2cccc(Cl)c2)C(=O)C1 | 7 | 2 | 16 | 20 | 64* | -5 | 55*
O=C(O)C[C@@H]1C[C@H]2c3cc(NC(=O)Nc4ccc(C(F)(F)F)cc4)ccc3O[C@H]2[C@H](CO)O1 | . | -2 | . | . | . | . | .
COc1ccc(C)c2sc(=NC(=O)C(C)C)n(C)c12 | -6 | . | 2 | 5 | -46 | -6 | .
COc1ccc(-c2cc3nc[nH]c(=O)c3s2)cc1 | 28 | . | 6 | 46 | -335 | -11 | .
C[C@@H]1CCCCO[C@@H](CN(C)S(=O)(=O)c2ccccc2)[C@@H](C)CN([C@@H](C)CO)C(=O)c2cc(NC(=O)CCCN(C)C)ccc2O1 | . | -9 | . | . | . | . | .
CCc1ccc(NC(=O)NCCN2CCc3ccccc3C2)cc1 | -4 | . | -1 | -2 | 45* | 0 | 16
CCN(CC)S(=O)(=O)c1ccc2c(c1)nc(SCC(=O)NC1CC1)n2-c1ccccc1OC | 4 | . | -3 | 2 | 43* | -9 | 26
O=C1c2ccccc2C(=O)N1c1ccccc1 | . | -16 | . | . | 42* | . | 4
Cc1ccc(NC(=O)CCC(=O)c2cccs2)nc1 | 0 | -51 | . | -5 | -18 | -7 | .
COc1ccc(-c2oc3cc(OC(C)=O)cc(OC(C)=O)c3c(=O)c2OC)cc1 | . | -7 | . | . | i | . | .
SMILES | SENP8 block-1 | LGR2 inh | HSP90 refold inh | SENP7 inh | SENP8 block-2 | SENP6 block | SENP8 inh conf
O=C(COc1ccccc1)NCc1cccs1 | -9 | . | -2 | -8 | 42* | -3 | 12
C[C@@H]1CCCCO[C@@H](CN(C)C(=O)Cc2ccccc2)[C@@H](C)CN([C@@H](C)CO)C(=O)c2cc(NS(=O)(=O)c3ccc(F)cc3)ccc2O1 | . | 21 | . | . | . | . | .
Cc1onc(-c2ccccc2)c1C(=O)NCCc1ccc(Cl)cc1 | 1 | 1 | -1 | 4 | 51* | -11 | 5
O=C1CC(=Nc2ccc([N+](=O)[O-])cc2)NN1c1c(Cl)cc(Cl)cc1Cl | . | 1 | . | . | 95* | . | 71*
Cc1ccc(/C=C/C(=O)c2ccc(O)cc2)cc1 | 63* | -40 | -2 | 59* | 42* | 86* | 1
COc1ccc(-c2ccc(SCC(=O)NC3CCCCC3)nn2)cc1 | -3 | -39 | 3 | 2 | 9 | 1 | .
Cc1ccc(C2c3[nH]c4ccccc4c3C[C@H]3C(=O)N(c4ccccc4C(=O)N4CCC[C@H]4C(=O)O)C(=O)N23)cc1 (stereo partly drawn) | 1 | . | 0 | -1 | 43* | 2 | -7
CC(C)NC(=O)Nc1ccc2c(c1)C(=O)N([C@H](C)CO)C[C@@H](C)[C@H](CN(C)C(=O)Nc1ccc(F)cc1)O2 | . | -13 | . | . | . | . | .
O=C(N[C@@H]1C=C[C@H](CC(=O)N2CCc3ccccc3C2)O[C@@H]1CO)C1CCOCC1 | . | -9 | . | . | . | . | .
COc1ccc2c(c1)Cc1sc(NC(=O)c3cccnc3)nc1-2 | 86* | 7 | -6 | 84* | 64* | 89* | 25
Cc1ccccc1S(=O)(=O)N[C@H]1CC[C@H](CCn2cc(-c3ccccc3)nn2)O[C@@H]1CO | . | 36 | . | . | . | . | .
C[C@H](CO)N1C[C@H](C)[C@@H](CN(C)CC2CC2)Oc2c(NC(=O)c3cnccn3)cccc2C1=O | . | 5 | . | . | . | . | .
Cc1ccc(OCc2ccc(C(=O)N3CCCC3)o2)c([N+](=O)[O-])c1 | 4 | -10 | -6 | -2 | 13 | 1 | .
O=[N+]([O-])c1ccc(N/N=C/c2c[nH]c3ccccc23)cc1 | -18 | . | 3 | 3 | 52* | -4 | 4
CC1(/[N+]([O-])=C/c2ccc(Cl)cc2Cl)CCCCC1=O (stereo not drawn) | 6 | -1 | -1 | 5 | 46* | 19 | 0
C[C@@H]1CCCCO[C@H](CN(C)Cc2ccncc2)[C@@H](C)CN([C@H](C)CO)C(=O)c2cc(NC(=O)CCC(F)(F)F)ccc2O1 | . | -4 | . | . | . | . | .
Cc1cc(NC(=O)CSc2nnc(C3COc4ccccc4O3)n2N)no1 (stereo not drawn) | -1 | 0 | -2 | 13 | 43* | -13 | 9
CN(C)C=Nc1c(Br)cc(Br)c2nonc12 | 23 | . | 0 | 12 | 58* | 39 | 45*
CC1(OC(=O)C2CCCC2)C(=O)C=C2C=C3CCCCN3C=C2C1=O (stereo not drawn) | -11 | . | . | -2 | 57* | 6 | 60*
O=C(CCCCCNC(=O)N1CCn2c1nc1ccccc12)N[C@@H](Cc1ccccc1)C(=O)O | 4 | -26 | 5 | 2 | 47* | 2 | 12
CS(=O)(=O)N1Cc2cc(C(=O)O)nc(-c3cccc(-c4ccccc4F)c3)c2[C@H]1CCO | . | 0 | . | . | . | . | .
